# What was measured:
# Details in all cases: concentration: 1 μM, replicates: in singlicate; n = 1
# [1] = tested on: KIT-autoinhibited
# [2] = tested on: KIT
# [3] = tested on: LATS1
# [4] = tested on: LATS2
# [5] = tested on: LCK
# [6] = tested on: LIMK1
# [7] = tested on: LIMK2
# [8] = tested on: T1, LKB1
# T1 construct: gene STK11
# [9] = tested on: T2, LOK
# T2 construct: gene STK10
# [10] = tested on: LRRK2
# [11] = tested on: LTK
# [12] = tested on: LYN
# [13] = tested on: T3, LZK
# T3 construct: gene MAP3K13
# [14] = tested on: MAK
# [15] = tested on: MAP3K15
# [16] = tested on: MAP3K1
# [17] = tested on: MAP3K2
# [18] = tested on: MAP3K3
# [19] = tested on: MAP3K4
# [20] = tested on: MAP4K2
# 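Note: KINOMEscan kinase panel screen.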
smiles,measurement,setting,value
COc1ccc(Nc2ncc(C#N)c(Nc3ccccc3C(N)=O)n2)cc1N1CCN(C)CC1.Cl [GSK1558669],%Inh,[1],96.1%
same,%Inh,[2],99.9%
same,%Inh,[3],78%
same,%Inh,[4],98.9%
same,%Inh,[5],100%
same,%Inh,[6],85%
same,%Inh,[7],93.4%
same,%Inh,[8],58%
same,%Inh,[9],99%
same,%Inh,[10],98.8%
same,%Inh,[11],89%
same,%Inh,[12],93.9%
same,%Inh,[13],97.5%
same,%Inh,[14],66%
same,%Inh,[15],73%
same,%Inh,[16],38%
same,%Inh,[17],99.2%
same,%Inh,[18],99.8%
same,%Inh,[19],99.9%
same,%Inh,[20],98.8%
Cn1ccc2ncnc(Oc3ccc(NC(=O)Nc4ccncc4)c(Cl)c3)c21,%Inh,[1],0%
same,%Inh,[2],74%
same,%Inh,[3],0%
same,%Inh,[4],0%
same,%Inh,[5],0%
same,%Inh,[6],0%
same,%Inh,[7],0%
same,%Inh,[8],13%
same,%Inh,[9],14%
same,%Inh,[10],0%
same,%Inh,[11],0%
same,%Inh,[12],0%
same,%Inh,[13],0%
same,%Inh,[14],10%
same,%Inh,[15],0%
same,%Inh,[16],0%
same,%Inh,[17],0%
same,%Inh,[18],0%
same,%Inh,[19],0%
same,%Inh,[20],0%
O=c1cc(N2CCOCC2)nc2n(Cc3cccc(C(F)(F)F)c3)ccn12 [GSK2297543],%Inh,[1],2%
same,%Inh,[2],13%
same,%Inh,[3],0%
same,%Inh,[4],0%
same,%Inh,[5],22%
same,%Inh,[6],0%
same,%Inh,[7],7%
same,%Inh,[8],10%
same,%Inh,[9],0%
same,%Inh,[10],0%
same,%Inh,[11],16%
same,%Inh,[12],0%
same,%Inh,[13],0%
same,%Inh,[14],31%
same,%Inh,[15],0%
same,%Inh,[16],5%
same,%Inh,[17],10%
same,%Inh,[18],0%
same,%Inh,[19],13%
same,%Inh,[20],0%
Cc1c2ccc(N(C)c3ccnc(Nc4cccc(S(N)(=O)=O)c4)n3)cc2nn1Cc1ccccc1.Cl.Cl [GW787226],%Inh,[1],86%
same,%Inh,[2],99.9%
same,%Inh,[3],6%
same,%Inh,[4],0%
same,%Inh,[5],90.7%
same,%Inh,[6],89%
same,%Inh,[7],73%
same,%Inh,[8],48%
same,%Inh,[9],98.4%
same,%Inh,[10],0%
same,%Inh,[11],45%
same,%Inh,[12],84%
same,%Inh,[13],0%
same,%Inh,[14],0%
same,%Inh,[15],0%
same,%Inh,[16],0%
same,%Inh,[17],31%
same,%Inh,[18],0%
same,%Inh,[19],22%
same,%Inh,[20],0%
CCc1nc(-c2cccc(C)c2)c(-c2ccnc(NCc3ccccc3)c2)s1,%Inh,[1],0%
same,%Inh,[2],26%
same,%Inh,[3],21%
same,%Inh,[4],0%
same,%Inh,[5],0%
same,%Inh,[6],0%
same,%Inh,[7],0%
same,%Inh,[8],0%
same,%Inh,[9],19%
same,%Inh,[10],3%
same,%Inh,[11],0%
same,%Inh,[12],8%
same,%Inh,[13],0%
same,%Inh,[14],26%
same,%Inh,[15],3%
same,%Inh,[16],0%
same,%Inh,[17],0%
same,%Inh,[18],0%
same,%Inh,[19],0%
same,%Inh,[20],3%
CN1c2ccc(NCc3ccc(F)cc3)cc2-c2c(cnn2C)S1(=O)=O,%Inh,[1],0%
same,%Inh,[2],24%
same,%Inh,[3],0%
same,%Inh,[4],0%
same,%Inh,[5],4%
same,%Inh,[6],0%
same,%Inh,[7],0%
same,%Inh,[8],23%
same,%Inh,[9],0%
same,%Inh,[10],0%
same,%Inh,[11],0%
same,%Inh,[12],0%
same,%Inh,[13],0%
same,%Inh,[14],0%
same,%Inh,[15],0%
same,%Inh,[16],0%
same,%Inh,[17],0%
same,%Inh,[18],5%
same,%Inh,[19],11%
same,%Inh,[20],0%
COc1cc2c(cc1OCCN1CCN(C)CC1)ncc1c3ccc(C#N)cc3[nH]c21,%Inh,[1],71%
same,%Inh,[2],83%
same,%Inh,[3],0%
same,%Inh,[4],20%
same,%Inh,[5],57%
same,%Inh,[6],0%
same,%Inh,[7],0%
same,%Inh,[8],29%
same,%Inh,[9],33%
same,%Inh,[10],98.8%
same,%Inh,[11],0%
same,%Inh,[12],19%
same,%Inh,[13],11%
same,%Inh,[14],21%
same,%Inh,[15],61%
same,%Inh,[16],0%
same,%Inh,[17],0%
same,%Inh,[18],0%
same,%Inh,[19],0%
same,%Inh,[20],54%
O=C1NC(=O)C(N2CCc3ccccc32)=C1c1cccc(Cl)c1 [SB-408010],%Inh,[1],0%
same,%Inh,[2],13%
same,%Inh,[3],0%
same,%Inh,[4],10%
same,%Inh,[5],10%
same,%Inh,[6],0%
same,%Inh,[7],0%
same,%Inh,[8],0%
same,%Inh,[9],0%
same,%Inh,[10],9%
same,%Inh,[11],5%
same,%Inh,[12],7%
same,%Inh,[13],12%
same,%Inh,[14],37%
same,%Inh,[15],1%
same,%Inh,[16],26%
same,%Inh,[17],0%
same,%Inh,[18],22%
same,%Inh,[19],9%
same,%Inh,[20],0%
O=C(c1ccc(-c2cc(-c3c[nH]nc3-c3ccccn3)ccn2)cc1)N1CCOCC1 [GW812171],%Inh,[1],29%
same,%Inh,[2],0%
same,%Inh,[3],0%
same,%Inh,[4],0%
same,%Inh,[5],0%
same,%Inh,[6],0%
same,%Inh,[7],0%
same,%Inh,[8],0%
same,%Inh,[9],28%
same,%Inh,[10],0%
same,%Inh,[11],4%
same,%Inh,[12],0%
same,%Inh,[13],0%
same,%Inh,[14],0%
same,%Inh,[15],0%
same,%Inh,[16],0%
same,%Inh,[17],22%
same,%Inh,[18],0%
same,%Inh,[19],9%
same,%Inh,[20],0%
c1ccc(-c2n[nH]cc2-c2ccnc3ccccc23)nc1 [GW271431],%Inh,[1],11%
same,%Inh,[2],20%
same,%Inh,[3],0%
same,%Inh,[4],4%
same,%Inh,[5],17%
same,%Inh,[6],21%
same,%Inh,[7],30%
same,%Inh,[8],18%
same,%Inh,[9],0%
same,%Inh,[10],0%
same,%Inh,[11],13%
same,%Inh,[12],0%
same,%Inh,[13],0%
same,%Inh,[14],17%
same,%Inh,[15],0%
same,%Inh,[16],16%
same,%Inh,[17],11%
same,%Inh,[18],0%
same,%Inh,[19],4%
same,%Inh,[20],0%

# — publication PMC5540273 (PLoS ONE, 2017)
